In the supplement of paper PMC6555819:

Key:
Experiment in all cases: PBM binding z-score (relative to random genomic background probes); higher = stronger binding; sequences stand for … in GC…GCGATTGACAGCGTAGAATGAAGG
[1] = test system: FXR:RXRa (NR concentration 270 nM, RXRa partner concentration 90 nM)
In short: (§1)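 Custom Agilent 4×180K protein-binding microarrays carried double-stranded probes, each with a 34-nt variable region. These regions held direct-repeat seeds, single-nucleotide variants, half-site ablations and random human genomic background sequences. Ligand-free nuclear receptor dimers were incubated on the arrays for 1 h, antibodies against each partner (one per run) detected binding, and scanned fluorescence was regression-normalized. Binding z-scores take the random background probes as reference.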

[2] = test system: LXRa:RXRa (NR concentration 270 nM, RXRa partner concentration 90 nM)
In short: as §1

[3] = test system: LXRa homodimer (NR concentration 270 nM)
In short: as §1

[4] = test system: LXRb:RXRa (NR concentration 270 nM, RXRa partner concentration 90 nM)
In short: as §1

[5] = test system: LXRb homodimer (NR concentration 270 nM)
In short: as §1

[6] = test system: PPARa:RXRa (NR concentration 270 nM, RXRa partner concentration 90 nM)
In short: as §1

[7] = test system: PPARg:RXRa (NR concentration 180 nM, RXRa partner concentration 90 nM)
In short: as §1

[8] = test system: PPARg:RXRa 270nM:90nM, anti-RXR (NR concentration 270 nM, RXRa partner concentration 90 nM)
In short: as §1

[9] = test system: PPARg:RXRa 30nM:10nM, anti-RXR (NR concentration 30 nM, RXRa partner concentration 10 nM)
In short: as §1

[10] = test system: PPARg:RXRa 90nM:30nM, anti-RXR (NR concentration 90 nM, RXRa partner concentration 30 nM)
In short: as §1

Sequence	PBM binding z-score [1]	PBM binding z-score [2]	PBM binding z-score [3]	PBM binding z-score [4]	PBM binding z-score [5]	PBM binding z-score [6]	PBM binding z-score [7]	PBM binding z-score [8]	PBM binding z-score [9]	PBM binding z-score [10]
TCCTGTAGATCAAGCAGGTTAAGAAAGCCTGAGT	0.115	0.256	-0.387	0.136	-1.12	0.563	-0.537	1.19	2.38	1.42
CAAACTAGGTCAAAGGGCAAAGTCGAGCCAACCA	6.12	5.04	1.25	4.01	0.969	6.94	12.9	10.6	11	11.7
AGAATGAAGTTAAGATCAGGGAAACAGAATACAT	-0.542	-0.312	-0.0829	-0.14	-0.44	-0.111	0.991	0.0665	0.0605	0.34
CCTTCTAGGTCAATGGTCAGCTAAAGCAGCTCGC	3.17	2.37	0.146	1.58	0.698	4.34	7.25	6.5	5.76	7.12
ATCTCTAGGTAAGACTCAGTTCAGGGAAGAACGC	0.579	0.883	0.863	0.68	1.19	0.432	0.216	0.397	0.337	0.289
GCTAGTTGGTCAGTAAAAGGCCACACACCGGTCG	-0.0469	-0.0882	-0.17	-0.23	-0.629	0.0643	0.521	0.122	-0.368	0.378
CCGACTGGGGCAAGGGTTACCATACTCAGTACGA	0.0555	0.199	-0.283	0.579	-0.86	3.84	8.6	7.56	6.82	7.87
CGTCCAGGGTCAGCAGGTCAGTGAAAGCGACGTG	5.44	3.06	-0.214	3.1	-0.458	5.11	4.16	4.41	0.684	2.92
ATATGTAGGTGACATCCGGGTCATTCAGGCTATG	2.96	2.62	0.319	2.21	0.147	5.01	6.79	5.7	2.91	5
ATATGTAGTTTAGCTGGGGTCATTCAGACTAGGC	4.14	4.3	2.38	4.58	1.66	4.45	1.66	2.42	0.899	1.87
GTACCAAGGTAAATAGGTCGTTGATGAGTAGGCG	0.0892	0.228	-0.0943	0.151	-0.264	1.73	1.37	1.34	0.667	0.78
CCTACTGGGCCATAGGTCATTGATTCCAATGCTC	1.76	2.08	1.23	2.39	-0.227	5.16	9.89	8.77	8.56	10.3
CCTTCTGGGCCAAAAAGGTCATTGATGCCGATAA	3.46	4.33	2.97	3.9	0.645	4.48	2.52	3.9	1.16	2.59
GATACAGGGTCAGCTATAGGCCAGAGTATGGAAA	4.11	2.57	-0.223	2.13	-0.306	4.24	3.43	3.17	0.857	2.08
AGAACGAGGGCACGCTGAGTTGATACCAGAGTAG	0.816	0.364	-0.278	0.0367	-0.613	1.76	2.2	1.8	0.433	1.03
CAAACTAGGTCAAGAAGTCAAAGTCCGCTTCCCG	3.65	2.9	0.599	1.94	0.337	4.89	7.74	6.67	4.66	6.22
ATCGAAAGGTCGTGAGATGAGTATACAGAAAGGC	4.78	3.98	0.0145	3	0.525	5.17	3.63	3.8	1.53	2.49
CACACTAGGTCAAGGTCAAAGTCGGTTTGTGCCA	7.12	6.07	5.26	4.87	2.5	5.71	8.74	7.44	5.6	7.61
TTTTGTAGATCAAAGGTTAAGAAAGCCGAAGCCT	1.35	2.03	0.327	2.09	0.386	5.08	9.51	8.59	8.23	9.36
TGACCAAGGTGAAGGTCGTTGATCCCTCTGTAGA	2.13	1.77	-0.327	1.57	-1.14	2.49	2.18	3.17	0.953	2.49
ATCTCTAGGTAAGACTCTGTTCAGTGAAGAACGC	0.455	0.64	0.527	0.145	0.866	0.0687	0.000617	0.133	0.343	0.426
GCAGACAGGTGAAACGCAGGTAACTGAGGGTGGC	-0.0768	-0.241	-0.455	-0.345	-0.944	0.632	0.492	-0.236	-0.698	-0.467
GCTATAAGTTGAAAGGGCAACCGAATGATTCTCG	1.08	1.24	0.185	1.23	-0.471	3.05	2.26	3.37	1.46	3.15
TGAATCAGGTTAAAGATCAGGGAACGTGGCGTCG	0.631	0.732	-0.19	0.221	-0.0822	3.29	4.92	5.85	5.28	6.34
